Screening data: PubChem BioAssay, Sanford-Burnham Center for Chemical Genomics
TROY NFkB inh – inhibitors of TROY-driven NF-kB signaling, primary screen, Q293 LMP1-TROYcd cells, NF-kB luciferase, uHTS. Q293 LMP1-TROYcd NF-kB luciferase reporter, 4 h. inhibition, % at 10 µM. actives 0.98% (n = 360,000). AID 1347056, 2019;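 active means compounds whose plate-normalised and pattern-corrected inhibition of the luciferase reporter signal at the single screening dose is 50% or more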
KKLEB tox – cytotoxicity in KKLEB CF airway cells, primary screen, cytotoxicity control for CF NF-kB inhibitor project, cell-based, uHTS, fluorescence assay plates; KKLEB CF airway cells viability, ATPlite luminescence, overnight; hits give low values; cells stimulated with P. aeruginosa culture filtrate; activity change (cytotoxicity), % at 5 µM; actives 0.36% (n = 360,000);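 active means corrected activity change at or below -50% at 5 µM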
TWEAK-Fn14 inh – inhibitors of TWEAK-Fn14 signaling, primary screen, luciferase reporter cells, uHTS. TWEAK-stimulated Fn14 reporter cells, luciferase luminescence, 8 h. inhibition, % at 10 µM. actives 2% (n = 360,000). AID 1159606, 2016; in the data active means inhibition above about 50%
HIF-2a inh – HIF-2a reporter inhibitors, primary screen, luminescence, 786-0 RCC cells; actives 0.72% (n = 360,000); inhibition, % at 18.8 µM; AID 624352, 2012; 786-0 RCC cells HIF-2a reporter, luciferase luminescence, overnight;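 active means inhibition of the luminescence signal of 40% or more relative to plate controls, in a single-dose primary screen at 18.75 µM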
CF NFkB block – inhibitors of PAF-induced NF-kB signaling, primary screen, cell-based, GFP fluorescence, uHTS; actives 0.86% (n = 360,000); KKLEB NF-kB-GFP reporter, GFP fluorescence overnight; inhibition, % at 5 µM;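 active means at least 50% inhibition at 5 µM, scaled per plate between neutral and stimulator controls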;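 further: PAF is a Pseudomonas aeruginosa culture filtrate used as stimulus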
Peg3 promoter – Peg3 promoter-driven luciferase inhibitors, primary screen, cell-based, HeLa, luciferase luminescence; HeLa PEG-Prom luciferase reporter, overnight; inhibition, % at 20 µM; actives 1.7% (n = 360,000);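 active means inhibition of at least 50% at 20 µM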
CF NFkB inh conf – inhibitors of PAF-induced NF-kB signaling, retest, confirmation, cell-based, GFP fluorescence, single concentration; shares compounds with CF NFkB block; KKLEB CF airway cells, overnight; inhibition, % at 5 µM; actives 64% (n = 1,300); AID 602472, 2012; in the data active means inhibition above about 40%;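 further: stimulus PAF is a Pseudomonas aeruginosa filtrate and not platelet activating factor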
Of the large screens only hits and unclear results are named; the others gave an inactive call (follow-up assays come after a bar, where shown). Compounds with a hit are over-represented: about 4% of the library has one in this group of screens.

Cc1cc(C(=O)OCC(=O)c2ccc(Cl)c([N+](=O)[O-])c2)c2cccc(C)c2n1	none
c1cc(-c2cnc3cccnn23)c2cccnc2c1	TWEAK-Fn14 inh 61, CF NFkB block 75 | CF NFkB inh conf 51
O=c1cc(-c2ccccc2Cl)oc2c([N+](=O)[O-])c(O)cc(O)c12	TROY NFkB inh 52, TWEAK-Fn14 inh 96, CF NFkB block 94, Peg3 promoter 98 | CF NFkB inh conf 110
COc1cccc(-c2sc3ccccc3c2-c2ccc(OCCN3CCCC3)cc2)c1	CF NFkB block 54, Peg3 promoter 100 | CF NFkB inh conf inactive
CCOC(=O)c1c(C)[nH]c(C(=O)OCC(=O)Nc2cc(C)ccc2OC)c1C	CF NFkB block 50 | CF NFkB inh conf inactive
O=C(Oc1cc2oc(=O)cc(-c3ccccc3)c2cc1Cl)C1CCCCC1	CF NFkB block 64.4 | CF NFkB inh conf 87.4
Cc1c(NC(=O)c2cc(-c3cccs3)nc3ccccc23)c(=O)n(-c2ccccc2)n1C	CF NFkB block 65, Peg3 promoter 54 | CF NFkB inh conf 64
Cc1nc(N)c(C#N)c(-c2cccnc2)c1-c1ccccc1	CF NFkB block 63 | CF NFkB inh conf 68
COc1ccc(/C=N/Nc2ncnc(Cl)c2N)cc1OC	none
CC(=O)c1cccc(NC(=O)Nc2cccnc2)c1	CF NFkB block 57 | CF NFkB inh conf 77
CCOc1ccc(-c2nnc(N)o2)cc1	none
CC(Cc1cnccn1)NC(=O)c1cc(COc2ccc(F)cc2F)on1 (configuration not stated)	none
O=C(N/N=C/c1ccccc1)c1[nH]c2ccc(Br)cc2c1-c1ccccc1	CF NFkB block 61 | CF NFkB inh conf 85
CN1CCN(/N=C/c2ccc(N(C)c3ccccc3)cc2)CC1	none
Cc1ccc(F)c([C@H]2C3C=CCC(c4ccccc4)C3C(=O)N2Cc2ccccc2)c1 (some centres not stated)	CF NFkB block 63 | CF NFkB inh conf inactive
NC[C@@H]1O[C@H](C23CC4CC(CC(C4)C2)C3)Cc2c1ccc(O)c2O	none
CCN(CC)S(=O)(=O)c1ccc(NC(=O)Nc2cccc(C(F)(F)F)c2)cc1	TROY NFkB inh 57.6, TWEAK-Fn14 inh 76.4, CF NFkB block 61.1, Peg3 promoter 52.1 | CF NFkB inh conf 81.4
Clc1ccc(Cn2ncc3c(N4CCCCC4)ncnc32)cc1	none
C=CCn1cnc2c(c1=O)c1nc3ccccc3nc1n2/N=C/c1cc(OC)c(OC)c(OC)c1	CF NFkB block 51 | CF NFkB inh conf 117
Cn1c(SCC(=O)NC(=O)NCc2ccccc2)nnc1C(F)(F)F	none
O=C(COC(=O)c1c2c(nc3ccccc13)CCN(Cc1ccccc1)C2)Nc1c(F)cccc1F	CF NFkB block 74.9, Peg3 promoter 50.3 | CF NFkB inh conf 75.9
COc1cccc2sc(N3CCN(c4nc5ccccc5s4)CC3)nc12	CF NFkB block 56 | CF NFkB inh conf inactive
CNC1=C(N(C(C)=O)c2ccc(Br)cc2)C(=O)c2ccccc2C1=O	TROY NFkB inh 64, KKLEB tox -62, TWEAK-Fn14 inh 91, HIF-2a inh 60, CF NFkB block 76, Peg3 promoter 102
Cc1cccc(NS(=O)(=O)c2cccc(C(=O)NCC(c3ccco3)N3CCCCC3)c2)c1 (configuration not stated)	none
COc1ccc2ccc3c(c2c1)N=CC1(O3)N(C)c2ccccc2C1(C)C (configuration not stated)	none
CCOC(=O)/C=C/C(=O)Nc1cc(S(=O)(=O)Nc2ccc(OC)cc2)ccc1N1CCOCC1	TWEAK-Fn14 inh 56, CF NFkB block 63 | CF NFkB inh conf inactive
O=C(NCc1ccc(F)cc1)c1c2c(nc3ccccc13)CCN(Cc1ccccc1)C2	none
CCN(CC)S(=O)(=O)c1cccc(-c2nc3n(n2)Cc2ccccc2-3)c1	none
CCc1cc2c(Sc3nc4ccccc4s3)ncnc2s1	TWEAK-Fn14 inh 94.5, CF NFkB block 66.7 | CF NFkB inh conf 89.4
CCCC(=O)N1CCN(c2ccc(NC(=O)c3ccc([N+](=O)[O-])o3)cc2Cl)CC1	HIF-2a inh 90, CF NFkB block 74, Peg3 promoter 111 | CF NFkB inh conf inactive
CCC1=Nc2cc(C(=O)NCc3ccco3)ccc2Sc2ccc(C)cc21	CF NFkB block 51.5 | CF NFkB inh conf 79.6
COc1cccc(NC(=O)c2cc(-c3ccccn3)nc3ccccc23)c1	none
Cc1cc(C)cc(OC(=O)CN2C(=O)c3ccccc3C2=O)c1	none
O=C(NCCCN1CCN(c2cccc(Cl)c2)CC1)c1cccc(N2CCCC2=O)c1	none
CC(=O)Oc1ccc(OC(C)=O)c(SCCCCCCl)c1	TWEAK-Fn14 inh 76, CF NFkB block 58 | CF NFkB inh conf inactive
O=C1OCCN1C(=O)[C@H]1[C@H](c2ccc([N+](=O)[O-])cc2)C(c2cccc(Cl)c2)=NN1c1ccccc1	none
CN1C(=O)CC(c2ccco2)Sc2ccccc21 (configuration not stated)	none
Cc1ccc(S(=O)(=O)N2CCCC(NC(=O)N3CCN(c4ccccc4)CC3)C2)cc1 (configuration not stated)	none
Cc1cccc(-n2c(SCc3ccc([N+](=O)[O-])cc3)nnc2-c2c[nH]c3ccccc23)c1	CF NFkB block 51.3 | CF NFkB inh conf inactive
Cc1nc2c(O)c3c(c(O)c2nc1C)C1C=CC3CC1	CF NFkB block 83.0, Peg3 promoter 92.7 | CF NFkB inh conf 85.4
CCOc1ccc(C(=O)Nc2ccc(NC(=O)c3ccco3)c(Cl)c2)cc1Cl	none
CN(Cc1cc(Cl)cc(Cl)c1O)Cc1c(O)ccc2ccccc12	CF NFkB block 59 | CF NFkB inh conf inactive
Cc1cccc(N=C2NC(=O)/C(=C\c3cccs3)S2)c1	none
CC(C)(C)OC(=O)NCC(=O)Oc1cc2oc(=O)cc(-c3ccccc3)c2cc1Cl	TWEAK-Fn14 inh 80.3, CF NFkB block 52.8 | CF NFkB inh conf 90.4
CS(=O)(=O)c1ncc(Cl)c(C(=O)Nc2ccc(N3CCOCC3)cc2)n1	CF NFkB block 91.5, Peg3 promoter 104.3 | CF NFkB inh conf 78.8
Cc1ccccc1NC(=O)c1nc(S(C)(=O)=O)ncc1Cl	CF NFkB block 79.1, Peg3 promoter 104.8 | CF NFkB inh conf 54.7
Cc1c(NC(=O)c2cc(-c3ccccc3)nc3ccccc23)c(=O)n(-c2ccccc2)n1C	none
